CtBP-E1A blk = blocks the CtBP interaction with E1A; AlphaScreen GST-E1A/His-CtBP binding, 1536-well; hits give low values; activity change, % (no concentration beside the values); 340,000 tested, 0.49% active; in the data active means activity change below about -65%; inconclusive means mostly about -30% to -63%
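Protein mix (5X: 125 nM each GST-E1A, His-CtBP) was incubated with pinned compound 2 h at 37 deg C in dark, in 50 mM Tris pH 8.0 buffer with 300 mM NaCl. Glutathione donor and nickel acceptor beads followed; AlphaScreen signal read after 1 h.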
TDP1 block = TDP1 (human) enzyme inhibition. recombinant TDP1, AlphaScreen DNA substrate cleavage. Potency, µM (titrated, usually from 130 µM), for the others: at the top dose activity change, negative = inhibition, hits mostly inhibitors. 350,000 tested, 0.28% active. AID 485290; further: potency means the concentration at half of the fitted maximal effect; nearly all actives have a fitted effect of over 40% in size
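Enzyme-compound mixtures sat 15 min at room temperature, followed by a 5 min reaction with 15 nM final substrate and 10 min with AlphaScreen beads. Recombinant human Tdp1 was used at 1 nM final.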
IL-1B inflam inh = inflammasome signaling inhibition, IL-1 beta readout; THP-1 LPS/ATP IL-1B secretion, AlphaLISA, 16 h; hits give low values; activity change, % at 57.5 µM; 360,000 tested, 4.7% active; AID 743279; in the data active means activity change below about -50%; inconclusive means mostly about -30% to -49%
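Secreted IL-1B measured by AlphaLISA bead assay after 16 h compound exposure of THP-1 cells; compounds (final up to 57.5 uM) added 1 h before LPS (250 ng/mL) and ATP (1.25 mM) stimulation; lower signal means less secretion.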
DT40 TDP1 CPT = DT40-hTDP1 cell growth loss with CPT; Potency, µM (series often up to 46.2 µM), for the others: top-dose activity change, negative = growth inhibition, actives largely listed as inhibitors; 420,000 tested, 12% active; chicken DT40 Tdp1-/-;hTDP1 cells + 20 nM CPT, ATP luminescence, 48 h; AID 686979; further: potency means the concentration at half of the fitted maximal effect; nearly all actives have a fitted effect of over 55% in size
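Chicken DT40 Tdp1-/- cells complemented with human TDP1, 400 cells/well, exposed to compounds plus 20 nM camptothecin for at least 48 h at 37 C; viability read as ATP content by CellTiter-Glo luminescence.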
Six1-Eya2 inh = Six1/Eya2 interaction inhibition; Q15475+O00167; AlphaScreen GST-Six1/His-Eya2 binding, biochemical; hits give low values; activity change, % (no concentration beside the values); 360,000 tested, 0.56% active; AID 651725; in the data active means activity change below about -65%; inconclusive means mostly about -30% to -63%
Target sequence (O00167 whole entry, looked up): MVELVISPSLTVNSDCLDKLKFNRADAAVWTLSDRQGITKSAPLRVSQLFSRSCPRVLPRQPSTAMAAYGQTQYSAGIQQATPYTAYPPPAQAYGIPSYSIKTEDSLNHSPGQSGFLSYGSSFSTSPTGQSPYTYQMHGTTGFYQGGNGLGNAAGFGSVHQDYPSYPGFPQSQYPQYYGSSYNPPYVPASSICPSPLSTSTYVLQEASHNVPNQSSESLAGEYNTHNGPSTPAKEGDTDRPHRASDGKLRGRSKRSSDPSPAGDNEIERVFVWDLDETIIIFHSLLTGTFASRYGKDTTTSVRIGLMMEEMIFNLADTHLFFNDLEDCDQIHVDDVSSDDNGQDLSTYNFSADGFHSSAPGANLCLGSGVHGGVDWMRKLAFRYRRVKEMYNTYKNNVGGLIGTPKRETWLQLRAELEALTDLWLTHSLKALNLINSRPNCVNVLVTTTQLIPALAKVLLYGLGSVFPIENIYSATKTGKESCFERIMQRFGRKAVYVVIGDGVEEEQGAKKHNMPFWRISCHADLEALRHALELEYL
Target sequence (Q15475 whole entry, looked up): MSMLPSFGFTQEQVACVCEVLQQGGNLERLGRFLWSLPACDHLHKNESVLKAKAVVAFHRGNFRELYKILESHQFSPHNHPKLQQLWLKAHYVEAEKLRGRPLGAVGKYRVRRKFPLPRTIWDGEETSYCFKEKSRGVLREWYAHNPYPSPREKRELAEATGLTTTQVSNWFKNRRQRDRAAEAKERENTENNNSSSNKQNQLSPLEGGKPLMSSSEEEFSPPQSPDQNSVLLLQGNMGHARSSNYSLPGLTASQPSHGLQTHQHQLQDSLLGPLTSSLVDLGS
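AlphaScreen luminescence read after one hour at 37 °C in darkness. Pin-transferred compounds met GST-Six1 and His-Eya2 protein (5X stock 250 nM/500 nM) plus glutathione donor and Ni-chelate acceptor beads (5X, 50 ug/mL).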
DT40 TDP1 no CPT = qHTS for Inhibitors of human tyrosyl-DNA phosphodiesterase 1 (TDP1): qHTS in cells in absence of CPT; DT40 Tdp1-/- hTDP1 cells, no CPT, ATP luminescence, 48 h; Potency, µM (top dose mostly 46.2 µM), for inactives: at the top dose activity change, negative = growth inhibition, hits mostly inhibitors; 420,000 tested, 15% active; AID 686978, 2013; further: potency means the concentration at half of the fitted maximal effect; nearly all actives have a fitted effect of over 55% in size
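Growth of hTDP1-complemented DT40 Tdp1-knockout cells is measured by ATP luminescence after at least 48 hr compound exposure at 37 °C, with DMSO substituting for the 20 nM CPT used in the parallel screen.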
An asterisk follows results filed as active; ? = inconclusive; · = no result shown; [ ] = dose if it differs, or a comment. Shown are actives, neighbours in structure and some others; about 18% of the full set was active somewhere. Unless noted, the call rests on the fitted dose curve; in most records, active means well fitted curve in the direction sought with a large enough effect; inconclusive means small, poorly fitted or top-dose-only effect, or another doubt; inactive means no such curve, though single readings can be large; an effect the other way counts as inactive or inconclusive. On the % scale 0 is the no-effect control and ±100 the full control effect.

SMILES	CtBP-E1A blk	TDP1 block	IL-1B inflam inh	DT40 TDP1 CPT	Six1-Eya2 inh	DT40 TDP1 no CPT
C[C@@H]1CN([C@@H](C)CO)C(=O)CCCn2nncc2CO[C@H]1CN(C)Cc1cccc(O)c1	0	·	-4	-4%	12	-12%
COc1ccc(S(=O)(=O)Nc2ccc3c(c2)C(=O)N([C@@H](C)CO)C[C@H](C)[C@H](CN(C)CC2CC2)O3)cc1	9	1%	8	12%	-1	15%
CC(C)c1ccc(Nc2cc(C(=O)NCCCN(C)Cc3ccccc3)c3ccccc3n2)cc1	·	5%	·	9.2µM*	·	?
COc1ccc(-c2ccc(C(=O)Nc3ccc4c(c3)OCO4)c3occc23)c(C)c1	-29	·	?	?	-7	?
CC(C)(C)Cc1c(-c2ccc(Cl)cc2)nc2c(Cl)cc(C(F)(F)F)cn12	11	·	5	?	9	?
CCC(c1nnnn1C(C)(C)CC)N(CCN1CCOCC1)Cc1cc2cc(C)ccc2[nH]c1=O (configuration not stated)	-9	4%	0	?	0	?
Cn1c(-c2ccc(S(=O)(=O)N3CCCC3)cc2)csc1=Nc1ccc(Cl)c(Cl)c1	·	5%[12.3 µM]	·	9.2µM*	·	4.1µM*
CCC(=O)Nc1cccc2c1C(=O)N(C)C2=O	6	-5%	-10	-12%	1	-14%
O=C(COc1ccccc1Cl)Nc1nc2c(s1)CCCC2	·	3%	·	8.2µM*	·	10µM*
C/C(=N\NC(=O)c1c(C)nc2ccccn12)c1ccc(N2CCOCC2)cc1	-12	-3%	2	21%	12	0%
Cc1ccc(S(=O)(=O)c2nnn(CC(=O)Nc3ccccc3C)c2N)cc1C	·	-6%	·	?	·	15µM*
Cc1ccc(C(=O)N/C(=C\c2cccs2)C(=O)NCCCn2ccnc2)cc1C	-15	4%	-2	-5%	-14	4%
CNS(=O)(=O)c1cn(CC(=O)Nc2ccc(C(C)=O)cc2)cc1S(=O)(=O)NC	·	8%	·	-7%	·	0%
O=C(COc1ccccc1[N+](=O)[O-])Nc1cccnc1	6	-3%	-11	1%	3	-7%
COc1cc(-c2nnc(SCC(=O)Oc3ccc(C)cc3C)o2)cc(OC)c1OC	·	9%	·	1%	·	1%
CCOC(=O)Cn1c(=O)oc2cc(S(=O)(=O)NC(C)(C)CC)ccc21	0	-1%	42	-10%	-3	11%
CCOC(=O)[C@H]1[C@H]2COc3ccccc3[C@@H]2N2C(=O)CN(CC3CCCO3)C(=O)[C@@]12C (some centres not stated)	5	0%	0	8%	5	14%
CC(=O)N1c2ccc(S(=O)(=O)N3CCC(C(=O)NC4CCCCC4)CC3)cc2CC1C (configuration not stated)	-2	0%	70	-16%	1	10%
Cc1c(Cl)cccc1NC(=S)N(Cc1ccco1)C(C)c1ccccn1 (configuration not stated)	·	5%	7	?	0	?
CC1CCN(CCCNC(=O)CCCNC(=O)Cn2cnc3sc4c(c3c2=O)CCCC4)CC1	-21	3%	-101*	-1%	-1	0%
CC[C@]12c3[nH]c4ccccc4c3CCN1C(=O)C(CC(=O)NCC13CC4CC(CC(C4)C1)C3)C[C@@H]2C(=O)N1CCN(C(=O)C2CC2)CC1 (some centres not stated)	-11	5%	0	5.2µM*	-7	5.2µM*
O=[N+]([O-])c1ccc(NNC(=S)Nc2ccccc2)cc1	-11	11%	-18	4.5µM*	?	2.8µM*
COc1ccc(/C=N\NC(=O)c2ccccc2F)cc1COc1ccc(F)cc1F	0	2%	66	2.6µM*	-5	2.6µM*
COc1ccccc1CNC(=O)c1ccc2c(c1)CCN2S(=O)(=O)c1ccccc1	·	-2%	·	?	·	8.2µM*
Cc1ccc(Cn2c(=N)n(CC(=O)c3ccc([N+](=O)[O-])cc3)c3ccccc32)cc1	8	-1%	-102*	4.6µM*	-4	2.9µM*
SMILES	CtBP-E1A blk	TDP1 block	IL-1B inflam inh	DT40 TDP1 CPT	Six1-Eya2 inh	DT40 TDP1 no CPT
CCOC(=O)N1CCC(NC(=O)CS(=O)Cc2nc(-c3ccc(Cl)cc3)oc2C)CC1 (configuration not stated)	·	2%	5	?	3	15µM*
Cc1cc(NC(=S)N(CCN2CCOCC2)Cc2ccccc2F)ccc1Cl	0	7%	-58*	?	-11	18µM*
Cc1ccccc1N=Nc1c(O)[nH]c2ccccc12	2	·	5	?	5	?
CC1=CC(C)(C)n2c(O)c(N=N)c3cc(C)cc1c32	-5	8%	-60*	?	?	23µM*
CCCOc1ccc(CCc2n[nH]c(=S)n2Cc2ccccc2)cc1	-3	3%	-10	?	-12	21µM*
COC(=O)c1c(C)oc2ccc(N(C(=O)c3ccncc3)S(=O)(=O)c3ccc4ccccc4c3)cc12	-4	-1%	24	23µM*	4	15µM*
COc1ccc(S(=O)(=O)Cc2ccc(C(=O)NCc3ccccc3OC)o2)cc1	·	12%	-8	21µM*	0	-24%
O=C(Nc1ccccc1)N1CCN(c2nc(-c3ccccc3)ns2)CC1	-6	1%	-8	23µM*	-13	16µM*
CC(C)N(C(=S)Nc1cccc(C(F)(F)F)c1)C(C)c1ccccn1 (configuration not stated)	-21	-8%	-91*	-9%	18	?
COCCCNC(=O)c1sc2ncn(CC(=O)Nc3ccc(C)c(Cl)c3)c(=O)c2c1C	5	-1%	17	?	1	21µM*
COc1ccc(CN2C(=O)/C(=C/c3ccncc3)SC2=S)cc1	-7	10%	-82*	23µM*	-14	9.2µM*
O=C(c1ccc2c(Cl)c3c(nc2c1)CCCC3)N1CCN(c2ccccc2)CC1	·	2%	·	1%	·	-10%
C=CCSc1nnc(-c2ccccc2NC(=O)CC)c(=O)[nH]1	0	0%	0	3%	-1	0%
Cc1ccc(Nc2nccc(N(C)c3ccc4c(C)n(C)nc4c3)n2)cc1S(N)(=O)=O	·	·	·	11µM*	·	13µM*
Oc1ccc(/C=N/N2CCOCC2)c(O)c1O	-17	?	-19	4.1µM*	-6	4.1µM*
CSc1nc2c([nH]c3ccccc32)c(=O)n1-c1ccc(F)cc1	·	4%	·	?	·	?

Source: PubChem
